Laboratory results published in PubChem BioAssay AID1117319 (Southern Research Institute, 2015).
Hit rate of the full screen: of about 260,000 compounds, about 1,500 (0.58%) were called active. Another 5% or so got no clear call; they are omitted.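 How the source made its calls: active means inhibition above a set limit at one or more doses, reproduced on every date tested; inconclusive means results disagree between test dates, or hit never tested in dose response; inactive means the rest.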 Not all results are given here. Potency and affinity values are given separately.

Molecular target: Virion infectivity factor (Human immunodeficiency virus type 1 group M subtype B (isolate BH10)) + Virion infectivity factor (Human immunodeficiency virus type 1 group M subtype B (isolate BRU/LAI)) + Virion infectivity factor (Human immunodeficiency virus type 1 group M subtype B (isolate PCV12)) + Virion infectivity factor (Human immunodeficiency virus type 1 group M subtype B (isolate HXB2)) + DNA dC->dU-editing enzyme APOBEC-3G (Homo sapiens) (UniProt P69720+P69721+P69722+P69723+Q9HC16)
Experiment: HIV-1 Vif–A3G interaction blockers – biochemical, TR-FRET, GST-Vif 1-94, biotin-A3G peptide, dose response retest, primary screen (AID 1117319);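 further: Vif residues 1-94 fused to GST binding biotinylated APOBEC3G peptide 110-148; 0% = full assay without inhibitor and 100% = GST in place of GST-Vif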
Details: TR-FRET GST-Vif / biotin-A3G peptide binding; hits give high values

inhibition, inactive:
CCc1nn2c(=O)cc(COc3ccc(/C=C4\C(=N)N5N=C(CC(C)C)SC5=NC4=O)cc3)nc2s1 9.59%, COc1ccc(OC)c(C2C(C(=O)c3cccs3)=C(O)C(=O)N2CCN(C)C)c1 (stereo unspecified) 0.56%, CN1CCN(CCCNC(=O)c2ccc(/C=C3/Sc4ccccc4N(Cc4cccc(Cl)c4)C3=O)cc2)CC1 2.32%, O=C(C1=C[C@H](c2ccc(Br)cc2)C[C@H](OCc2ccc(CO)cc2)O1)N1CCOCC1 15.5%, Clc1ncc2[nH]cnc2n1 1.24%, COc1cccc(NC2CC(=O)N(CCc3ccccc3)C2=O)c1 (stereo unspecified) 1.52%, COc1ccc(NC2CC(=O)N(CCc3ccccc3)C2=O)cc1 (stereo unspecified) 25.7%, O=C(/C=C/c1ccccc1)c1cc(Br)ccc(=O)c1O 24.6%, Cc1ccc(C(=O)C=Cc2ccc3c(c2)OCO3)c(C)c1 0.22%, O=C(/C=C/c1ccc2c(c1)OCO2)c1ccc(O)cc1O 8.42%, Nc1ccccc1C(=O)/C=C/c1ccc2c(c1)OCO2 3.13%, COC(=O)/C=C/c1ccc2c(c1)OCO2 4.78%, O=C(/C=C/c1ccc(F)cc1)c1cc(Br)ccc1O -1.23%, COC(=O)c1ccccc1NC(=O)CSc1nnc(COc2cccc(OC)c2)n1C 0.63%, COc1ccc(CNC(=O)CSc2ncnc3ccccc23)cc1OC -8.65%, COc1ccc(N2CCN(CC(=O)Nc3ccc(SC(F)F)cc3)CC2)cc1 27.3%, N#Cc1c(NC(=S)NC(=O)Cc2cccs2)sc2c1CCCCC2 12.2%, COc1ccccc1N1CCN(C(=O)COc2ccc(S(=O)(=O)NC(C)C)cc2)CC1 0.75%, CN1CCC(N(C)C(=O)COc2ccccc2Cl)CC1 -7.89%, O=C(O)COc1ccccc1-c1ccccc1 -0.72%, N#Cc1ccc(C(=O)NC2CCCc3ccccc32)cc1 (stereo unspecified) 5.64%, Cc1cn([C@H]2C[C@H](O)[C@@H](CNCc3ccc(F)c(N4CCOCC4)c3)O2)c(=O)[nH]c1=O -0.24%, CC(=O)Nc1ccccc1NC(=O)COc1cccc2ccccc12 -3.58%, COc1ccc(CCN=Cc2c(C)[nH]n(-c3ccc([N+](=O)[O-])cc3)c2=O)cc1OC 3.12%, CC(=O)Nc1ccc(S(=O)(=O)Nc2cccc(-n3cnnn3)c2)cc1 -3.6%, Cc1ccc(S(=O)(=O)Nc2cccc(-n3cnnn3)c2)cc1 -12.1%
